{"source": "PubChem BioAssay AID1159580", "about": "(chemical genetic matrix, 2015)", "experiment": "chemical genetic growth profiling, strain panel (AID 1159580);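 note: tested at 20 µM; growth read once vehicle control cultures reached saturation at 30 °C; 1 = growth at the plate median or of vehicle wells; lower values mean less growth of the strain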", "details": "S. cerevisiae deletion strains, growth OD", "note": "Screen size: about 5,500 compounds; about 2,000 (36%) were called active. Another 18% or so got no clear call; they are omitted. The list shows a part of the results. Values without a mark were called inactive. Cut-off read from the data, not from the text of the source: active = normalized growth mostly below about 0.91 (no sharp cut-off); inconclusive = no clear call, values can overlap the other calls; inactive = mostly above about 0.92."}
{"compound": "CC(=O)CSc1nnc(-c2ccc(C(C)(C)C)cc2)n1-c1ccc(Cl)cc1", "values": [{"measurement": "normalized growth", "setting": "locus YAR019C, strain CDC15, stronger effect = lower value", "result": 0.982}, {"measurement": "normalized growth", "setting": "locus YBL105C, strain PKC1, stronger effect = lower value", "result": 0.974}, {"measurement": "normalized growth", "setting": "locus YBR135W, strain CKS1, stronger effect = lower value", "result": 0.973}, {"measurement": "normalized growth", "setting": "locus YBR136W, strain MEC1, stronger effect = lower value", "result": 0.987}, {"measurement": "normalized growth", "setting": "locus YBR160W, strain CDC28, stronger effect = lower value", "result": 0.976}, {"measurement": "normalized growth", "setting": "locus YDL017W, strain CDC7, stronger effect = lower value", "result": 0.983}, {"measurement": "normalized growth", "setting": "locus YDL028C, strain MPS1, stronger effect = lower value", "result": 0.976}, {"measurement": "normalized growth", "setting": "locus YDL101C, strain DUN1, stronger effect = lower value", "result": 0.974}, {"measurement": "normalized growth", "setting": "locus YDL108W, strain KIN28, stronger effect = lower value", "result": 0.982}, {"measurement": "normalized growth", "setting": "locus YDL132W, strain cdc53, stronger effect = lower value", "result": 0.972}, {"measurement": "normalized growth", "setting": "locus YDL214C, strain PRR2, stronger effect = lower value", "result": 0.959}, {"measurement": "normalized growth", "setting": "locus YDR052C, strain DBF4, stronger effect = lower value", "result": 0.986}, {"measurement": "normalized growth", "setting": "locus YDR054C, strain cdc34, stronger effect = lower value", "result": 0.971}, {"measurement": "normalized growth", "setting": "locus YDR226W, strain ADK1, stronger effect = lower value", "result": 0.973}, {"measurement": "normalized growth", "setting": "locus YDR477W, strain SNF1, stronger effect = lower value", "result": 0.958}, {"measurement": "normalized growth", "setting": "locus YER123W, strain YCK3, stronger effect = lower value", "result": 0.953}, {"measurement": "normalized growth", "setting": "locus YER133W, strain GLC7, stronger effect = lower value", "result": 0.969}, {"measurement": "normalized growth", "setting": "locus YFL009W, strain cdc4, stronger effect = lower value", "result": 0.977}, {"measurement": "normalized growth", "setting": "locus YFL029C, strain CAK1, stronger effect = lower value", "result": 0.987}, {"measurement": "normalized growth", "setting": "locus YFR003C, strain YPI1, stronger effect = lower value", "result": 0.984}, {"measurement": "normalized growth", "setting": "locus YFR019W, strain FAB1, stronger effect = lower value", "result": 1}, {"measurement": "normalized growth", "setting": "locus YFR028C, strain CDC14, stronger effect = lower value", "result": 0.977}, {"measurement": "normalized growth", "setting": "locus YGR040W, strain KSS1, stronger effect = lower value", "result": 0.965}, {"measurement": "normalized growth", "setting": "locus YGR052W, strain FMP48, stronger effect = lower value", "result": 1.02}, {"measurement": "normalized growth", "setting": "locus YGR092W, strain DBF2, stronger effect = lower value", "result": 0.987}, {"measurement": "normalized growth", "setting": "locus YHR030C, strain SLT2, stronger effect = lower value", "result": "0.797 (active)"}, {"measurement": "normalized growth", "setting": "locus YHR079C, strain IRE1, stronger effect = lower value", "result": 0.99}, {"measurement": "normalized growth", "setting": "locus YHR082C, strain KSP1, stronger effect = lower value", "result": 1.04}, {"measurement": "normalized growth", "setting": "locus YHR205W, strain SCH9, stronger effect = lower value", "result": 0.976}, {"measurement": "normalized growth", "setting": "locus YIL147C, strain SLN1, stronger effect = lower value", "result": 0.983}, {"measurement": "normalized growth", "setting": "locus YJL095W, strain BCK1, stronger effect = lower value", "result": 0.926}, {"measurement": "normalized growth", "setting": "locus YJL128C, strain PBS2, stronger effect = lower value", "result": 0.927}, {"measurement": "normalized growth", "setting": "locus YJL157C, strain FAR1, stronger effect = lower value", "result": 0.986}, {"measurement": "normalized growth", "setting": "locus YJR016C, strain ILV3, stronger effect = lower value", "result": 0.982}, {"measurement": "normalized growth", "setting": "locus YJR066W, strain TOR1 (second series), stronger effect = lower value", "result": 0.984}, {"measurement": "normalized growth", "setting": "locus YJR066W, strain TOR1, stronger effect = lower value", "result": 0.972}, {"measurement": "normalized growth", "setting": "locus YKL048C, strain ELM1, stronger effect = lower value", "result": 0.969}, {"measurement": "normalized growth", "setting": "locus YKL067W, strain YNK1, stronger effect = lower value", "result": 0.947}, {"measurement": "normalized growth", "setting": "locus YKL101W, strain HSL1, stronger effect = lower value", "result": 0.973}, {"measurement": "normalized growth", "setting": "locus YKL193C, strain SDS22, stronger effect = lower value", "result": 0.981}, {"measurement": "normalized growth", "setting": "locus YKL203C, strain TOR2, stronger effect = lower value", "result": 1.05}, {"measurement": "normalized growth", "setting": "locus YLR113W, strain HOG1, stronger effect = lower value", "result": 0.914}, {"measurement": "normalized growth", "setting": "locus YLR133W, strain CKI1, stronger effect = lower value", "result": 0.99}, {"measurement": "normalized growth", "setting": "locus YLR403W, strain SFP1, stronger effect = lower value", "result": 0.984}, {"measurement": "normalized growth", "setting": "locus YML070W, strain DAK1, stronger effect = lower value", "result": 0.97}, {"measurement": "normalized growth", "setting": "locus YMR001C, strain CDC5, stronger effect = lower value", "result": 0.985}, {"measurement": "normalized growth", "setting": "locus YMR205C, strain PFK2 (second series), stronger effect = lower value", "result": 0.97}, {"measurement": "normalized growth", "setting": "locus YMR277W, strain FCP1, stronger effect = lower value", "result": 0.978}, {"measurement": "normalized growth", "setting": "locus YNL006W, strain LST8, stronger effect = lower value", "result": 0.98}, {"measurement": "normalized growth", "setting": "locus YNL020C, strain ARK1, stronger effect = lower value", "result": 0.999}, {"measurement": "normalized growth", "setting": "locus YNL161W, strain CBK1, stronger effect = lower value", "result": 0.984}, {"measurement": "normalized growth", "setting": "locus YNL183C, strain NPR1, stronger effect = lower value", "result": 1.01}, {"measurement": "normalized growth", "setting": "locus YNL207W, strain RIO2, stronger effect = lower value", "result": 0.988}, {"measurement": "normalized growth", "setting": "locus YNL222W, strain SSU72, stronger effect = lower value", "result": 0.97}, {"measurement": "normalized growth", "setting": "locus YNL307C, strain MCK1 (second series), stronger effect = lower value", "result": 0.996}, {"measurement": "normalized growth", "setting": "locus YOL078W, strain AVO1, stronger effect = lower value", "result": 0.984}, {"measurement": "normalized growth", "setting": "locus YOL136C, strain PFK27, stronger effect = lower value", "result": 0.983}, {"measurement": "normalized growth", "setting": "locus YOR061W, strain CKA2, stronger effect = lower value", "result": 0.976}, {"measurement": "normalized growth", "setting": "locus YOR119C, strain RIO1, stronger effect = lower value", "result": 0.98}, {"measurement": "normalized growth", "setting": "locus YOR231W, strain MKK1, stronger effect = lower value", "result": 0.97}, {"measurement": "normalized growth", "setting": "locus YOR329C, strain SCD5, stronger effect = lower value", "result": 0.977}, {"measurement": "normalized growth", "setting": "locus YPL031C, strain PHO85, stronger effect = lower value", "result": 0.953}, {"measurement": "normalized growth", "setting": "locus YPL153C, strain RAD53, stronger effect = lower value", "result": 0.972}, {"measurement": "normalized growth", "setting": "locus YPL204W, strain HRR25, stronger effect = lower value", "result": 0.958}, {"measurement": "normalized growth", "setting": "locus YPL209C, strain IPL1, stronger effect = lower value", "result": 0.984}, {"measurement": "normalized growth", "setting": "locus YPL256C, strain CLN2, stronger effect = lower value", "result": 0.918}, {"measurement": "normalized growth", "setting": "locus YPR025C, strain CCL1, stronger effect = lower value", "result": 0.976}, {"measurement": "normalized growth", "setting": "locus YPR106W, strain ISR1, stronger effect = lower value", "result": 0.974}, {"measurement": "normalized growth", "setting": "locus YPR111W, strain DBF20, stronger effect = lower value", "result": 0.965}, {"measurement": "normalized growth", "setting": "strain NNK1, stronger effect = lower value", "result": 0.997}, {"measurement": "normalized growth", "setting": "strain TSCII, stronger effect = lower value", "result": 0.99}]}
